The values below come from PubChem BioAssay (EPA / NIEHS).

Records with an inconclusive call do not appear. Active and inactive are the calls of the source. The calls were made as follows, unless noted: active = hit-call score of the fitted dose curve at least 0.9, where 1 is the maximum; inactive = score below 0.9.

Experiment [1] can be described thus: ATG_NFI_CIS: Attagene CIS-FACTORIAL HepG2 Assay for human Nuclear Factor I (NFI) (AID 2282989). As to conditions: HepG2 cis-regulatory reporter, NFI response element transcription; actives raise or lower the signal. A digest of the protocol:
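Reporter transcription driven by endogenous transcription factors in HepG2 cells; 24 h treatment. Quantitation by labelled RT-PCR fragments on capillary electrophoresis, gain- or loss-of-signal relative to DMSO.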

The target in experiment [2] is Myc proto-oncogene protein (Homo sapiens) (UniProt P01106). The experiment is described as follows: ATG_Myc_CIS: Attagene CIS-FACTORIAL HepG2 Assay for human Myelocytomatosis (Myc) Proto-Oncogene Transcription Factor (AID 2282990). As to conditions: HepG2, Attagene cis-reporter transcription factor activity; actives raise or lower the signal. A digest of the protocol: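 HepG2 cells transiently transfected with multiple cis-promoter-driven reporter transcription units, so endogenous TF activity is read. After 24 h compound exposure, reporter mRNA was quantified by RT-PCR, 6-FAM labelling, HpaI digestion and capillary electrophoresis; bidirectional fit versus DMSO.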

The nature of experiment [3]: ATG_NF_kB_CIS: Attagene CIS-FACTORIAL HepG2 Assay for human Nuclear Factor Kappa B (NF-kB) (AID 2282991). The conditions noted are these: HepG2 Attagene cis-factorial NF-kB reporter mRNA; actives raise or lower the signal. A digest of the protocol:
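Read-out: reporter transcript levels quantified by RT-PCR plus capillary electrophoresis of 6-FAM-labelled, HpaI-cut fragments. Transfected HepG2 cells, 24 h compound exposure, endogenous NF-kB-driven cis element; gain or loss scored versus DMSO.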

Experiment [4] can be described thus: ATG_NRF2_ARE_CIS: Attagene CIS-FACTORIAL HepG2 Assay for human Nuclear Factor Erythroid 2 Related Factor 2 (NFR2) response to Antioxidant Response Elements (ARE) (AID 2282992).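 As to AC50: reporter mRNA level measured by RT-PCR and capillary electrophoresis fluorescence.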 As to conditions: HepG2 Attagene ARE/NRF2 reporter, transcription factor activity; actives raise or lower the signal. The procedure, abridged: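 Fluorescence intensity of reporter-specific cDNA fragments, separated by capillary electrophoresis, reflects mRNA induction in transfected HepG2 cells at 24 h. Activity is fitted bidirectionally, DMSO serving as baseline.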

The nature of experiment [5]: ATG_Oct_MLP_CIS: Attagene CIS-FACTORIAL HepG2 Assay for human Octamer-Binding Transcription Factor (Oct) (AID 2282993). The conditions noted are these: HepG2 Attagene cis-factorial Oct reporter, mRNA; actives raise or lower the signal. The procedure, abridged:
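Transfected HepG2 cells, 24 h treatment. Reporter mRNA quantified by RT-PCR–capillary electrophoresis; bidirectional fitting against DMSO.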

The target of experiment [6] is Cellular tumor antigen p53 (Homo sapiens) (UniProt P04637). Description: ATG_p53_CIS: Attagene CIS-FACTORIAL HepG2 Assay for human p53 Transcription Factor (AID 2282994). The conditions noted are these: HepG2 p53 cis-element reporter, Attagene mRNA; actives raise or lower the signal. A digest of the protocol:
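Transiently transfected HepG2 (multiple cis reporter transcription units); exposure 24 h; reporter RNA via RT-PCR, 6-FAM extension, 2 h HpaI digest at 37 C, CE detection; DMSO baseline.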

Experiment [7] concerns the target human Peroxisome Proliferator-activated Receptor alpha (PPARa), PPARA (gene 5465) (UniProt Q07869). The experiment is described as follows: ATG_PPARa_TRANS: Attagene TRANS-FACTORIAL HepG2 Assay for human Peroxisome Proliferator-activated Receptor alpha (PPARa) (AID 2283001; active = hit-call score of the fitted dose curve at least 0.9, where 1 is the maximum;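 as to AC50: potency for gain of reporter signal over DMSO so agonist or activator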). A digest of the protocol: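 Cells (HepG2) are transfected with multiple reporter transcription units, exposed to chemical for 24 h, then total RNA is reverse-transcribed and amplified. Labelled products are quantified by capillary electrophoresis; induction is referenced to DMSO.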

The target in experiment [8] is Peroxisome proliferator-activated receptor gamma (Homo sapiens) (UniProt P37231). The experiment is described as follows: ATG_PPARg_TRANS: Attagene TRANS-FACTORIAL HepG2 Assay for human Peroxisome Proliferator-activated Receptor-gamma (PPARg) (AID 2283007; active = hit-call score of the fitted dose curve at least 0.9, where 1 is the maximum). The procedure, abridged: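 Read-out: reporter mRNA induction, detected by fluorescence after RT-PCR and capillary electrophoresis. Transiently transfected human HepG2 liver cells carrying a chimeric NR-Gal4 construct were dosed for 24 h; activity was fitted upward relative to DMSO.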

In experiment [9] the target is Nuclear receptor subfamily 1 group I member 2 (Homo sapiens) (UniProt O75469). The experiment is described as follows: ATG_PXR_TRANS: Attagene TRANS-FACTORIAL HepG2 Assay for human Pregnane X Receptor (PXR) (AID 2283008; active = hit-call score of the fitted dose curve at least 0.9, where 1 is the maximum). A digest of the protocol: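 Transient HepG2 transfectants carrying multiplexed reporter transcription units; PXR activity read through a Gal4 chimera. 24 h exposure. RT-PCR/CE fluorescence; upward curve fit referenced to DMSO.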

For experiment [10], the target named is human Peroxisome Proliferator-activated Receptor delta (PPARd), PPARD (gene 5467) (UniProt Q03181). The experiment is described as follows: ATG_PPARd_TRANS: Attagene TRANS-FACTORIAL HepG2 Assay for human Peroxisome Proliferator-activated Receptor delta (PPARd) (AID 2283002; active = hit-call score of the fitted dose curve at least 0.9, where 1 is the maximum). A digest of the protocol: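 HepG2 cells transiently transfected with multiplexed GAL4-UAS reporter units and exogenous chimeric NR-Gal4 proteins; 24 h compound exposure. Reporter mRNA measured by RT-PCR, 6-FAM labelling, HpaI digestion and capillary electrophoresis; gain of signal versus DMSO.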

Experiment [11] concerns the target human Retinoic Acid Receptor beta (RARb), RARB (gene 5915) (UniProt P10826). The experiment is described as follows: ATG_RARb_TRANS: Attagene TRANS-FACTORIAL HepG2 Assay for human Retinoic Acid Receptor beta (AID 2283004; active = hit-call score of the fitted dose curve at least 0.9, where 1 is the maximum). The procedure, abridged: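 Transient transfection of HepG2 with multiple reporter units → chemical dosing, 24 h → total RNA isolation → RT with oligo(dT) → reporter-specific PCR, 6-FAM primer extension, HpaI digest → capillary electrophoresis. Positive direction vs DMSO control.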

For experiment [12], the target named is Retinoic acid receptor alpha (Homo sapiens) (UniProt P10276). Description: ATG_RARa_TRANS: Attagene TRANS-FACTORIAL HepG2 Assay for human Retinoic Acid Receptor alpha (RARa) (AID 2283005; active = hit-call score of the fitted dose curve at least 0.9, where 1 is the maximum). A digest of the protocol:
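HepG2 cells transiently transfected with multiple reporter units expressing chimeric RARα-GAL4 fusion, with GAL4-UAS-driven reporters. After 24 h compound exposure, reporter mRNA induction quantified by RT-PCR and capillary electrophoresis with fluorescent labeling; gain-of-signal fitted relative to DMSO control.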

Experiment [13] deals with human Retinoic Acid Receptor gamma (RARg), RARG (gene 5916) (UniProt P13631). Description: ATG_RARg_TRANS: Attagene TRANS-FACTORIAL HepG2 Assay for human Retinoic Acid Receptor gamma (RARg) (AID 2283009; active = hit-call score of the fitted dose curve at least 0.9, where 1 is the maximum). The procedure, abridged:
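Transactivation of exogenous RARg-Gal4 fusion measured as reporter transcript induction after 24 h in transfected HepG2 cells. RNA reverse-transcribed, amplified, fluorescently labeled and resolved by capillary electrophoresis; increase relative to DMSO.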

Experiment [14] addresses human RAR-related Orphan Receptor beta (RORb), RORB (gene 6096) (UniProt Q92753). The experiment is described as follows: ATG_RORb_TRANS: Attagene TRANS-FACTORIAL HepG2 Assay for human RAR-related Orphan Receptor beta (RORb) (AID 2283010; active = hit-call score of the fitted dose curve at least 0.9, where 1 is the maximum). A digest of the protocol: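 Read-out is reporter mRNA induction, quantified by RT-PCR with fluorescent capillary electrophoresis, 24 h post-dose in transiently transfected HepG2 expressing exogenous NR-Gal4 chimera. Activity fitted upward versus DMSO.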

Chain of human Retinoic Acid Receptor gamma (RARg), RARG (gene 5916) (P13631 whole entry, looked up, the tested form may be a part): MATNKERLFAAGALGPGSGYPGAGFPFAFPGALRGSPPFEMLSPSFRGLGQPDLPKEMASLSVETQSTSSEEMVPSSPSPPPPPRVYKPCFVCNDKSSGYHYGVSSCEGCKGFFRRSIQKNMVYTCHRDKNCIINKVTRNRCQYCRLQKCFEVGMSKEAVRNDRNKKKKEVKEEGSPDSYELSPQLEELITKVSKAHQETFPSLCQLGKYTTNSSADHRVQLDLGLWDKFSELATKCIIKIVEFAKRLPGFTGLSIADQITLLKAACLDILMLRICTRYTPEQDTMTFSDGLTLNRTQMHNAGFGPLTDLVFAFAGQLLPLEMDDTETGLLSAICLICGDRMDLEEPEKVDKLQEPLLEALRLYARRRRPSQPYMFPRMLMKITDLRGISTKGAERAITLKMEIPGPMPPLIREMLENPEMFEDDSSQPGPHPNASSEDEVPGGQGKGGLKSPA
Chain of human Peroxisome Proliferator-activated Receptor alpha (PPARa), PPARA (gene 5465) (Q07869 whole entry, looked up): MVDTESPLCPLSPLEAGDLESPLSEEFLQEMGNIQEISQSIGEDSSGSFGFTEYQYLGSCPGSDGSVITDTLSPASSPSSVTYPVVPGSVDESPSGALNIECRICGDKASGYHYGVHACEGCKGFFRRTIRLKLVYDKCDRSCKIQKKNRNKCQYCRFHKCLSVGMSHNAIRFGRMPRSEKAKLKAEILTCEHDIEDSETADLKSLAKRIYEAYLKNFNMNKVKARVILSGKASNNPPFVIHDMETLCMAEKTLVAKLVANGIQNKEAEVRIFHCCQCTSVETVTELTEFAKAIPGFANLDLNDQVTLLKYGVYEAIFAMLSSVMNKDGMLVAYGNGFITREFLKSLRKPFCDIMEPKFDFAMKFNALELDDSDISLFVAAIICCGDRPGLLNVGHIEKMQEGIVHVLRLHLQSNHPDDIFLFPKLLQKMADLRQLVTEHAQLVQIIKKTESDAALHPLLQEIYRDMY
Chain of human Retinoic Acid Receptor beta (RARb), RARB (gene 5915) (P10826 whole entry, looked up): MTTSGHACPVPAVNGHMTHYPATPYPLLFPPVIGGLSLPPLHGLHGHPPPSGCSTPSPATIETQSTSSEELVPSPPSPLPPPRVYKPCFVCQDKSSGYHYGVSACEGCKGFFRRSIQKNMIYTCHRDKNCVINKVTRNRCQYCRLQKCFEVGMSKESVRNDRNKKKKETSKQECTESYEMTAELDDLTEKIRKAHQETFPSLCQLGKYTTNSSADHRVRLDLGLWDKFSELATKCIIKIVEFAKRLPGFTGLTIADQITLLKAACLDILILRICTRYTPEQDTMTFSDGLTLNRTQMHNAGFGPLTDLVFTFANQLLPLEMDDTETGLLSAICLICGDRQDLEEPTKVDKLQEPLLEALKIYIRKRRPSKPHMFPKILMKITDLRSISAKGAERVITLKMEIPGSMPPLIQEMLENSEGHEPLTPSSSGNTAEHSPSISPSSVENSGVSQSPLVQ
Chain of Myc proto-oncogene protein (Homo sapiens) (P01106 whole entry, looked up): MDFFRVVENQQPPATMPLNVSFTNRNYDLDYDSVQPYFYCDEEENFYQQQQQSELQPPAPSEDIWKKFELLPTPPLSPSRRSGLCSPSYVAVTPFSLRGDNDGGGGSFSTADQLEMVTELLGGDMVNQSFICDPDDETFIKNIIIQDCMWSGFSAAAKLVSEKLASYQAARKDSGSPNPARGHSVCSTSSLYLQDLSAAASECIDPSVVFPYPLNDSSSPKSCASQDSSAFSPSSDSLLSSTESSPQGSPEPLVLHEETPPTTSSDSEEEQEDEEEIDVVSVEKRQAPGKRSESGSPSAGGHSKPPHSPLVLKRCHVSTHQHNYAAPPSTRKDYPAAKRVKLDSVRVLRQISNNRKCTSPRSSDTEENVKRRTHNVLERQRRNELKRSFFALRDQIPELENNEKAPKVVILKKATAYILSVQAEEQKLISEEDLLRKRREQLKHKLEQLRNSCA
Chain of Peroxisome proliferator-activated receptor gamma (Homo sapiens) (P37231 whole entry, looked up, the tested form may be a part): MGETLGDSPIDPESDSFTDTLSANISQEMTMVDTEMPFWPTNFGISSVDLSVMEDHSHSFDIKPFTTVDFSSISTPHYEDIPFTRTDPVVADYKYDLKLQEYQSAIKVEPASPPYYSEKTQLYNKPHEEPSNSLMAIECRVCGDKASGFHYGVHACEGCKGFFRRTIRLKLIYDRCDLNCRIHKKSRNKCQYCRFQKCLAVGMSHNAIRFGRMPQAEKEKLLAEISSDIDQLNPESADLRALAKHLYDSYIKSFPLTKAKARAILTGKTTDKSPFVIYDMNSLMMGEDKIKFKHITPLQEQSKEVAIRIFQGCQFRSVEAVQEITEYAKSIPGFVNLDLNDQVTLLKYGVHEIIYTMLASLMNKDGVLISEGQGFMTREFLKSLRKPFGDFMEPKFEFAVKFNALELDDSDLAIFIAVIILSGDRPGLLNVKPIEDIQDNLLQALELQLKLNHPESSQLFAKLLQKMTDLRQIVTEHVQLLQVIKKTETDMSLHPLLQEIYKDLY
Chain of human Peroxisome Proliferator-activated Receptor delta (PPARd), PPARD (gene 5467) (Q03181 whole entry, looked up, the tested form may be a part): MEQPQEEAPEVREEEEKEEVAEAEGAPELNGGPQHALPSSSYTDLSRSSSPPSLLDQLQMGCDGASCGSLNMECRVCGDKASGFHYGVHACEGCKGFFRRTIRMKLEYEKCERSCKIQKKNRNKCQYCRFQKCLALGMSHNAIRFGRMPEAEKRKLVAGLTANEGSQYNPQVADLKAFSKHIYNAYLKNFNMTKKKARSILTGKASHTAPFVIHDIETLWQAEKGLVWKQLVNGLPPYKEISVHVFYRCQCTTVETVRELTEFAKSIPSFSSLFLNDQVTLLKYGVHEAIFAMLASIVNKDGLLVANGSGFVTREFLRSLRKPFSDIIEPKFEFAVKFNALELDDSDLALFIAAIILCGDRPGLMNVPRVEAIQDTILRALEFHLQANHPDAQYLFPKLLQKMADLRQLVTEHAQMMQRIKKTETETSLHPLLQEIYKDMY
Chain of Cellular tumor antigen p53 (Homo sapiens) (P04637 whole entry, looked up): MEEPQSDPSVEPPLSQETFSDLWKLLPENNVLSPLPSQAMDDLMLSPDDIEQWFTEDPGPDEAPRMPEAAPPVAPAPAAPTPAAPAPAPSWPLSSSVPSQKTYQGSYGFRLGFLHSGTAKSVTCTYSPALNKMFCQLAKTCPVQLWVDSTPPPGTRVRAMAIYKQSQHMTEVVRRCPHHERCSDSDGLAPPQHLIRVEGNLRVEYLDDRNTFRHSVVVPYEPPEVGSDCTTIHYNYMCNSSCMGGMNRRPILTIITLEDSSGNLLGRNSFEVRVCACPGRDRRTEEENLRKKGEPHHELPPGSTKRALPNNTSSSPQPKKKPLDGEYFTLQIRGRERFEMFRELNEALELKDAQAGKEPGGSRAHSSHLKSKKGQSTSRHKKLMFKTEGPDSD
Chain of Retinoic acid receptor alpha (Homo sapiens) (P10276 whole entry, looked up, the tested form may be a part): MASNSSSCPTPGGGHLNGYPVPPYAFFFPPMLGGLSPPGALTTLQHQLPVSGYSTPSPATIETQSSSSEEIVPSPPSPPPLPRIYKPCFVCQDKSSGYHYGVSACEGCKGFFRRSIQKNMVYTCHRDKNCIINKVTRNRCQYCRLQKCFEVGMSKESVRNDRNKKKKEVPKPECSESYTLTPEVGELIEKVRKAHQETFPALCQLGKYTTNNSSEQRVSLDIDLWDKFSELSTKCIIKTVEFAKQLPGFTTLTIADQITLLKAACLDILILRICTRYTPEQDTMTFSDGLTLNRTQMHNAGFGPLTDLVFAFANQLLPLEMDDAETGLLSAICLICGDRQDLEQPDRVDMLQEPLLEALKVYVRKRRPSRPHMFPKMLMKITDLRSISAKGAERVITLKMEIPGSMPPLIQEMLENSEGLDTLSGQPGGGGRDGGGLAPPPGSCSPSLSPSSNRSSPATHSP
Chain of Nuclear receptor subfamily 1 group I member 2 (Homo sapiens) (O75469 whole entry, looked up, the tested form may be a part): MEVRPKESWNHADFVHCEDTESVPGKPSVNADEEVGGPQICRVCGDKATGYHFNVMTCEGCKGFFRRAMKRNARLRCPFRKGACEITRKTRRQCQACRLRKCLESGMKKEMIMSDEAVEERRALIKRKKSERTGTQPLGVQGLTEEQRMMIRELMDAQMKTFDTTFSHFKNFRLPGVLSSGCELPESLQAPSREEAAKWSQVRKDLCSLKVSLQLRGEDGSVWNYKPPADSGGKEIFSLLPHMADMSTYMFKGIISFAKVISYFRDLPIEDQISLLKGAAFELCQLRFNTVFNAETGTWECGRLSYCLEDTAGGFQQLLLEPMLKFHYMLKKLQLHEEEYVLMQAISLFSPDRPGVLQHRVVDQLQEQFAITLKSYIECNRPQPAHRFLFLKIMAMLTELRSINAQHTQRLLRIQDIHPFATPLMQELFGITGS
Chain of human RAR-related Orphan Receptor beta (RORb), RORB (gene 6096) (Q92753 whole entry, looked up, the tested form may be a part): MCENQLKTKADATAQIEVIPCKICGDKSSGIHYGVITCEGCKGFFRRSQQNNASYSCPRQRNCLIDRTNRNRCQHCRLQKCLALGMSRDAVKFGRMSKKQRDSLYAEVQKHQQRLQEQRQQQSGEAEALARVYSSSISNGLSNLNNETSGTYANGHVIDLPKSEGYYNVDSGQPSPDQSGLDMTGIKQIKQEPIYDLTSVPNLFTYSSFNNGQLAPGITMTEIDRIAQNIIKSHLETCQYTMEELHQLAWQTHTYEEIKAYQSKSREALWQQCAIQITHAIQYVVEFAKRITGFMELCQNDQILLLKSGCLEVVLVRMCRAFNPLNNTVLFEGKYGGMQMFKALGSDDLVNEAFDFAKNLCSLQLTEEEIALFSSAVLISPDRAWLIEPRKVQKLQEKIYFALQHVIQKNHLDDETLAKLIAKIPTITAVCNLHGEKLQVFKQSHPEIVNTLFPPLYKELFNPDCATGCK

With `Cc1cc(SCc2sc(-c3ccc(C(F)(F)F)c(F)c3)nc2C)ccc1OCC(=O)O`, the molecule was called inactive in experiment [1], in experiment [2], in [3] and in experiment [4]. The AC50 (usually the concentration at which the activity in the assay is half-maximal) was 15.6 µM (active) in experiment [5]; 47.1 µM (active) in experiment [6]; 0.201 µM (active) in [7]; 0.887 µM (active) in experiment [8]; 2.05 µM (active) in [9].

Regarding `CCC[CH2][Sn]([Cl])([Cl])[CH2]CCC`, the half-maximal activity concentration (AC50) is 0.458 µM (active) in experiment [1]; 1.99 µM (active) in experiment [3]; 0.315 µM (active) in experiment [4]; 0.949 µM (active) in [5]; 0.73 µM (active) in experiment [8]. In addition, the molecule was classed as inactive in experiment [2], in experiment [6] and in experiment [10].

For the molecule `CCNc1nc(NCC)nc(SC)n1`, the outcome in experiment [1], in [2], in [3], in experiment [4], in [5] and in [6] was inactive. Also, the call in [7], in experiment [11], in [12], in [8], in experiment [9] and in experiment [13] was inactive.

`CCN(N=O)C(N)=O`: the molecule was called inactive in [1], in experiment [2], in experiment [3], in experiment [4], in [5] and in experiment [6]. The result in experiment [7], in experiment [11], in experiment [12], in experiment [8] and in experiment [9] was inactive.

Consider `O=CCCl`, for which the molecule was called inactive in experiment [1], in experiment [6], in experiment [7], in experiment [12], in experiment [8] and in [13]. Moreover, the concentration at half-maximal activity (AC50) is 24.5 µM (active) in [2], 32.7 µM (active) in experiment [3], 23.6 µM (active) in experiment [4] and 26 µM (active) in experiment [5].

In the case of `Cc1cccc(C)c1NC(=O)CN1CCCC1=O`, the molecule was classed as inactive in experiment [1], in experiment [2], in experiment [3], in [4], in experiment [5] and in [6]. In addition, the outcome in experiment [7], in experiment [8] and in experiment [9] was inactive.

With `CC(c1ccccc1)(c1ccc(O)cc1)c1ccc(O)cc1`, the molecule was called inactive in experiment [1], in [2], in experiment [10], in [12] and in experiment [8]. The AC50 in experiment [3] is 14.6 µM (active); in experiment [4], 11.1 µM (active); in experiment [5], 11.1 µM (active); in experiment [6] it was 16.2 µM (active).

On to `CCOP(=S)(OCC)O/N=C(\C#N)c1ccccc1`, for which the call in experiment [1], in experiment [2], in experiment [3], in experiment [5], in [6] and in experiment [10] was inactive. For the same molecule, the concentration at half-maximal activity (AC50) in experiment [4] was 27.7 µM (active); in experiment [8] it was 10.6 µM (active).

Take `CC(=O)CN(CC(C)=O)N=O`: the molecule was classed as inactive in [1], in experiment [2], in experiment [3], in experiment [4], in [5] and in experiment [6]. For the same molecule, the call in experiment [7], in experiment [10], in experiment [8] and in experiment [14] was inactive.

As to `CCN(CCO)CCO`, the outcome in experiment [1], in [2], in [3], in experiment [4], in [5] and in experiment [6] was inactive. The call in [7] and in experiment [12] was inactive.

For the molecule `Cl[C@H]1OCCO[C@@H]1Cl`, the result in [1], in experiment [2], in experiment [3], in [4], in [5] and in experiment [6] was inactive. The call in experiment [7], in experiment [11], in experiment [8], in experiment [9], in experiment [13] and in [14] was inactive.
